According to PubChem BioAssay (Tox21):
Records with an inconclusive call do not appear. A call without a number means that no potency is given here. Calls of active or inactive are those of the source. The call rests on the fitted dose curve; in most records, active means well fitted curve in the direction sought with a large enough effect in the repeat runs; inconclusive means weak or mixed curves; inactive means no such curve, though single readings can be large; an effect the other way counts as inactive or inconclusive.

Tests used:
[1] = qHTS assay to identify small molecule antagonists of the retinoid acid receptor (RAR) signaling pathway - cell viability counter screen (AID 1159551); further: nearly all actives have a fitted effect of over 35% in size
How it was run: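 C3RL4 RARE-luciferase line; cpds + retinol 1 uM final, 6 h, 37 C/5% CO2; CellTiter-Glo ATP luminescence, 30 min RT.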

[2] = qHTS assay to identify small molecule antagonists of the estrogen related receptor (ERR) signaling pathway from Tox21 library - cell viability counter screen (AID 1224834); further: nearly all actives have a fitted effect of over 30% in size; further: potency means the concentration at half of the fitted maximal effect
How it was run: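 Multiplexed viability counter screen in ERR cells: 17.5 h compound exposure at 37 C, CellTiter-Fluor added, 30 min at 37 C/5% CO2, fluorescence read.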

Compound | outcome [1] | Potency [2]
CCCCCC(=O)OCCc1ccccc1 | inactive | inactive
O=[N+]([O-])c1ccc(/C=N\O)o1 | inactive | inactive
OCCCCCO | inactive | inactive
C1CCC2=NCCCN2CC1 | inactive | inactive
[O-][n+]1cccc(CO)c1 | inactive | inactive
[K+] | inactive | inactive
CC1(C)OC[C@@H](COC(=O)CCc2ccc(OC[C@@H](O)CNCCNC(=O)N3CCOCC3)cc2)O1 | inactive | inactive
Nc1ccncc1N | inactive | inactive
CC(=O)N1C[C@H](O)C[C@H]1C(=O)O | inactive | inactive
O=C(O)c1cn(C2CC2)c2cc(N3CCNCC3)c(F)cc2c1=O | inactive | inactive
CC(=O)Oc1cccc(C)c1 | inactive | inactive
CC(C)(N)C#N | inactive | inactive
CC(=O)c1ccc2ccccc2c1 | inactive | inactive
CC1=C(C/C=C(\C)CCC[C@H](C)CCC[C@H](C)CCCC(C)C)C(=O)c2ccccc2C1=O | inactive | inactive
C=CCOCC(O)CO (stereo not given) | inactive | inactive
O=C(c1ccccc1)C1(O)CCCCC1 | inactive | inactive
COc1cc(C)nc(-n2nc(C)cc2OC)n1 | inactive | inactive
Clc1cc(Cl)cc(Cl)c1 | inactive | inactive
CCOc1c(N2CCOCC2)cnn(C)c1=O | inactive | inactive
CCOc1ccccc1OCC | inactive | inactive
NC(=O)Cc1cccc2ccccc12 | inactive | inactive
CCCCCCCCCCCCCCC(=O)O | inactive | inactive
NC(CCC(=O)O)C(=O)O (stereo not given) | inactive | inactive
CC(COc1ccccc1)NN (stereo not given) | inactive | inactive

Compound | outcome [1] | Potency [2]
Cc1nc(C2CCCCC2)c(-c2ccc(S(N)(=O)=O)c(F)c2)o1 | inactive | inactive
CC(C)CC(C)(N)C#N (stereo not given) | inactive | inactive
C=C(C)C(=O)OCC(O)CO (stereo not given) | inactive | inactive
CC(C)(CCC(=O)O)C(=O)O | inactive | inactive
NCCCC[C@H](N[C@@H](CCc1ccccc1)C(=O)O)C(=O)N1CCC[C@H]1C(=O)O | inactive | inactive
N[C@H](C(=O)O)[C@@H](O)c1ccc(O)c(O)c1 | inactive | inactive
CN1[C@@H]2CC[C@H]1CC(OC(=O)C(O)c1ccccc1)C2 (stereo not given in full) | inactive | inactive
CCCC[N+](C)(CCCC)CCCC | inactive | inactive
CCOC(=O)OC(C)OC1=C(C(=O)Nc2ccccn2)N(C)S(=O)(=O)c2ccccc21 (stereo not given) | inactive | inactive
CCCCCC(C)N (stereo not given) | inactive | inactive
c1ccc(Cc2ccccc2)cc1 | inactive | inactive
CC/C=C\CCOC(C)OCC (stereo not given) | inactive | inactive
CCCC(=O)O[C@]1(C(=O)CC)CC[C@H]2[C@@H]3CCC4=CC(=O)CC[C@]4(C)[C@H]3[C@@H](O)C[C@@]21C | inactive | inactive
O=C(O)CNC(=O)c1ccccc1 | inactive | inactive
Cc1ccnc(NS(=O)(=O)c2ccc(N)cc2)n1 | inactive | inactive
O=C(CO)[C@@H](O)[C@H](O)[C@H](O)CO | inactive | inactive
CC(=O)O[C@@]12CO[C@@H]1C[C@H](O)[C@@]1(C)C(=O)[C@H](O)C3=C(C)[C@@H](OC(=O)[C@H](O)[C@@H](NC(=O)OC(C)(C)C)c4ccccc4)C[C@@](O)([C@@H](OC(=O)c4ccccc4)[C@H]21)C3(C)C | inactive | 0.0668 µM (active)
C[C@@H]1C[C@H]2[C@@H]3C[C@H](F)C4=CC(=O)C(Cl)=C[C@]4(C)[C@@]3(F)[C@@H](O)C[C@]2(C)[C@@]1(O)C(=O)CO | inactive | inactive
CO[C@@]1(NC(=O)CSC[C@@H](N)C(=O)O)C(=O)N2C(C(=O)O)=C(CSc3nnnn3C)CS[C@@H]21 | inactive | inactive
O=CN(CCO)CCO | inactive | inactive
CC(C)C1CCC(O)CC1 (stereo not given) | inactive | inactive
O=[N+]([O-])c1cncn1CCN1CCOCC1 | inactive | inactive
CC1(C)[C@@H]2CC[C@@]1(C)[C@H](O)C2 | inactive | inactive
Clc1cc(Cl)c(Cl)nc1Cl | inactive | inactive

Compound | outcome [1] | Potency [2]
O=C(O)Cc1csc(-c2ccc(Cl)cc2)n1 | inactive | inactive
CCC(C(=O)NC(=O)NC(C)=O)c1ccccc1 (stereo not given) | inactive | inactive
CO[Si](C)(OC)c1ccccc1 | inactive | inactive
NC(=O)NC1N=C([O][Al])NC1=O (stereo not given) | inactive | inactive
C=CN1CCCCCC1=O | inactive | inactive
CC[N+](CC)(CC(=O)Nc1c(C)cccc1C)Cc1ccccc1 (tested in a mixture with another compound) | inactive | inactive
CCOC(=O)COC(=O)c1ccccc1C(=O)OCC | inactive | inactive
CCOC(=O)C(=O)CCCCCCl | inactive | inactive
CCCCCCCCCCCCSC | inactive | inactive
COc1ccccc1OCC1CNC(=O)O1 (stereo not given) | inactive | inactive
CN(C)CCN(C)CCN(C)C | inactive | inactive
NC(=O)N[C@@H](CCC(=O)O)C(=O)O | inactive | inactive
CC(=O)OCC(=O)[C@@]1(O)[C@H](C)C[C@H]2[C@@H]3CCC4=CC(=O)C=C[C@]4(C)[C@@]3(F)[C@@H](O)C[C@@]21C | inactive | inactive
O=S(=O)(O)c1cccc2ccccc12 | inactive | inactive
CCC(=O)OCc1ccccc1 | inactive | inactive
OCCc1ccccn1 | inactive | inactive
CCCOC(=O)CC | inactive | inactive
CCN(C=O)CC | inactive | inactive
CC(C)(C#N)Nc1nc(Cl)nc(NC2CC2)n1 | inactive | inactive
CN(C)[C@@H]1C(=O)C(C(=O)NCN2CCCC2)=C(O)[C@@]2(O)C(=O)C3=C(O)c4c(O)cccc4[C@@](C)(O)C3C[C@@H]12 (stereo not given in full) | inactive | inactive
CC1=NN(c2cccc(S(=O)(=O)O)c2)C(=O)C1 | inactive | inactive
C=CCCC(=O)O | inactive | inactive
